An excerpt weighted towards active compounds, which were near 11% of everything screened.
IMPase cell inh: qHTS Assay for Identifying the Cell-Membrane Permeable IMPase Inhibitors; Inositol monophosphatase 1 (Rattus norvegicus), P97697; CHO-M1 cells, IP1 accumulation, HTRF TR-FRET ratio; inhibition (IP1 accumulation), % at 46.1 µM; 120,000 tested, under 10 active; AID 901, 2007; active = well fitted curve in the direction sought with a large enough effect in the signal ratio, not every such curve was filed as active; inconclusive = small, poorly fitted or top-dose-only effect, or a change in a side signal; inactive = no such curve, though single readings can be large or run the other way; the % refers to the signal ratio;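 also: cells stimulated with carbachol in lithium chloride buffer; higher means more IMPase inhibition seen as more IP1 and lower FRET ratio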
Target sequence (P97697 whole entry, looked up): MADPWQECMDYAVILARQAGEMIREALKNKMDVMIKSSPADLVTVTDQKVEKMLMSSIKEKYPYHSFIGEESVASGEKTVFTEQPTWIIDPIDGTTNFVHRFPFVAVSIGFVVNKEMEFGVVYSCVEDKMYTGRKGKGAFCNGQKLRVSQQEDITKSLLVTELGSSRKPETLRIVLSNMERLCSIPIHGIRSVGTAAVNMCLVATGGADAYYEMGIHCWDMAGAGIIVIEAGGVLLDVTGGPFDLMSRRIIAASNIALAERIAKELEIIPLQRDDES
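Seeded CHO-M1 cells were dosed with compound at up to 46 uM, stimulated with carbachol for 30 min, then lysed in IP-One detection reagents. Higher IP1 lowers the TR-FRET signal.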
HPGD inh: qHTS Assay for Inhibitors of HPGD (15-Hydroxyprostaglandin Dehydrogenase) | purified HPGD, NADH fluorescence kinetic, PGE2 substrate | 15-hydroxyprostaglandin dehydrogenase [NAD(+)] (Homo sapiens), P15428 | AID 894, 2007 | 150,000 compounds, 4.3% hits | Potency, µM, hits mostly inhibitors; active = well fitted inhibition curve with a large enough effect, not every such curve was filed as active; inconclusive = small, poorly fitted or top-dose-only effect, or another doubt; inactive = no such curve, though single readings can be large or run the other way
Target sequence (P15428 whole entry, looked up): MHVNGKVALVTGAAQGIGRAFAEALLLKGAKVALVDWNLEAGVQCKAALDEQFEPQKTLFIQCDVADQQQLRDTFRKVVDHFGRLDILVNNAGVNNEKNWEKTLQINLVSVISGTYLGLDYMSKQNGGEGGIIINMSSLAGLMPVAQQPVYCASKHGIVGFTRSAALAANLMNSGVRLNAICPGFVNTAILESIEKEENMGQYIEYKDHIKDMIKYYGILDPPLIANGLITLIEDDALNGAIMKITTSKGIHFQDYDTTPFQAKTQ
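20 nM HPGD preincubated 15 min at room temperature with compound in 50 mM Tris-HCl pH 8, 0.01% Tween 20. Started with 1 mM NAD+ and 30 uM prostaglandin E2; NADH fluorescence (360/450 nm) read 5 times over 30-s intervals, last minus first.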
ALOX12 inhib: qHTS Assay for Inhibitors of 12-hLO (12-human lipoxygenase); Potency, µM (doses to about 57.1 µM), usual class: inhibitors; AID 1452, 2008; 150,000 compounds, 0.12% hits; purified 12-hLO, xylenol orange hydroperoxide absorbance; Polyunsaturated fatty acid lipoxygenase ALOX12 (Homo sapiens), P18054; also: nearly all actives have a fitted effect of over 55% in size
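Hydroperoxide formation by human 12-lipoxygenase from 40 uM arachidonic acid was followed colorimetrically via ferric-xylenol orange complex, using the 573/405 nm absorbance ratio. Enzyme concentration was 150 nM, with 30 min reaction at room temperature.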
IMPase Li inh: qHTS Assay for Identifying the Cell-Membrane Permeable IMPase Inhibitors: Potentiation with Lithium. Potency, µM (highest dose often 59.4 µM), most hits filed as inhibitors. CHO-M1 cells, IP1 TR-FRET (IP-One), carbachol + lithium. 210,000 compounds, 0.35% hits. AID 1457, 2008;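 also: IP1 builds up when IMPase is blocked and the TR-FRET signal falls; nearly all actives have a fitted effect of over 50% in size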
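Concentration–response in CHO-M1 cells, lithium-potentiated; 30 min at 37C. IP1 detected by competitive TR-FRET after 10 min lysis at RT. Hill-fitted AC50.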
ALDH1A1 block: qHTS Assay for Inhibitors of Aldehyde Dehydrogenase 1 (ALDH1A1); Aldehyde dehydrogenase 1A1 (Homo sapiens), P00352; Purified ALDH1A1, NADH fluorescence, propionaldehyde substrate; Potency, µM (series often up to 75.3 µM), usual class: inhibitors; 220,000 compounds, 7.3% hits; AID 1030, 2008; active = well fitted inhibition curve with a large enough effect, not every such curve was filed as active; inconclusive = small, poorly fitted or top-dose-only effect, or another doubt; inactive = no such curve, though single readings can be large or run the other way
PNC inhibitor: High Content Assay for Compounds that inhibit the Assembly of the Perinucleolar Compartment | PC3M PTB-GFP, PNC prevalence imaging, 16 h; hits give low values | activity change (PNC), negative = inhibition, % at 10 µM | 140,000 compounds, 3.1% hits | AID 2417, 2010;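 active = readout at or below -70, meaning at least 70% loss of cells showing the perinucleolar compartment, a nuclear body marking cancer cells; inconclusive = readout between -30 and a set limit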
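Read-out is percentage of cells bearing a perinucleolar compartment, from automated 20x imaging of fixed, Hoechst-stained PC3M PTB-GFP cells. Cells were seeded 4 h, then exposed 16 h to compound (23 nl of library stock) in duplicate plates.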
Of the large screens only hits and unclear results are named; the others gave an inactive call. Unless noted, calls follow the shape of the dose curve; as a rule, active = well fitted curve in the direction sought with a large enough effect; inconclusive = small, poorly fitted or top-dose-only effect, or another doubt; inactive = no such curve, though single readings can be large; an effect the other way counts as inactive or inconclusive.

CSc1nc2ccc(NS(=O)(=O)c3ccc(Cl)s3)cc2s1	HPGD inh 25µM, ALDH1A1 block 40µM
O=C(Nc1ccccc1C(=O)N/N=C/c1ccc(F)cc1)c1ccccc1Br	ALDH1A1 block inconclusive, PNC inhibitor -114.2
CC(=O)OCC(=O)Nc1ccc(C(C)=O)cc1	ALDH1A1 block inconclusive
COC(=O)[C@@]1(Cc2ccccc2)[C@H]2c3cc(C(=O)N4CCCC4)n(Cc4ccccc4)c3C[C@H]2CN1C(=O)c1ccccc1	none (no result: IMPase cell inh, PNC inhibitor)
COc1ccc(N(C(=O)c2ccc(C(C)(C)C)cc2)S(=O)(=O)c2ccc(Cl)cc2)cc1	none (no result: HPGD inh, ALOX12 inhib, IMPase Li inh, ALDH1A1 block, PNC inhibitor)
Cc1ccnc(SCC(=O)c2ccc(Br)cc2)c1C#N	HPGD inh 28.2µM, ALDH1A1 block inconclusive (no result: IMPase cell inh)
Cc1cccc(OC(=O)c2ccc3nccnc3c2)c1	none
O=C(O)C[C@H](Cc1ccccc1)C(=O)O	none (no result: IMPase cell inh, PNC inhibitor)
O=C(O)c1oc(C(=O)O)c(C(=O)O)c1C(=O)O	none (no result: IMPase cell inh, PNC inhibitor)
Cc1nn(C)c(C(=O)NNC(=S)NCC(C)C)c1Cl	PNC inhibitor -113.8 (no result: IMPase cell inh)
O[C@@H]([C@H](O)[C@@H](O)CBr)[C@@H](O)CBr	ALDH1A1 block inconclusive (no result: IMPase cell inh, PNC inhibitor)
O=C(NCCc1ccccc1)C1CCN(C(=O)c2sccc2-n2cccc2)CC1	ALDH1A1 block 3.98µM, PNC inhibitor inconclusive
O=CN1CCN(C(C(=O)NC2CCCCC2)c2cc3c(cc2[N+](=O)[O-])OCO3)CC1 (configuration not stated)	ALDH1A1 block 5µM (no result: IMPase cell inh, HPGD inh, ALOX12 inhib, PNC inhibitor)
Cn1nnnc1SC1CC(=O)N(c2ccccc2)C1=O (configuration not stated)	ALDH1A1 block 1.6µM (no result: IMPase cell inh, HPGD inh, ALOX12 inhib, PNC inhibitor)
CCN(CC)CCNC1=CC(=O)OC12CCCCC2	none
CCOC(=O)c1sc(=S)n(-c2ccc(F)c(F)c2)c1N	HPGD inh inconclusive, ALDH1A1 block 13µM
O=C(COC(=O)c1ccccn1)NC12CC3CC(CC(C3)C1)C2	none
COc1ccccc1CN1CCCC2(CCN(C(=O)c3cccc(F)c3)CC2)C1	none (no result: IMPase cell inh, PNC inhibitor)
N#Cc1cnc(SCCc2ccccc2)nc1N	ALDH1A1 block inconclusive, PNC inhibitor -83
CC(C)C(=O)C(C)(C)CCc1ccccn1	none (no result: IMPase cell inh, PNC inhibitor)
Cc1cc(C)c2cc(CN(Cc3ccco3)C(=S)NCC3CCCO3)c(=O)[nH]c2c1 (configuration not stated)	ALDH1A1 block 25.1µM (no result: IMPase cell inh, HPGD inh, ALOX12 inhib, PNC inhibitor)
COc1ncc2nc(CCc3ccccc3)c(=O)n(C)c2n1	ALDH1A1 block inconclusive (no result: IMPase cell inh, PNC inhibitor)
COc1ccc(C2c3sc(=O)[nH]c3SC3C4CCC(C4)C23)cc1 (configuration not stated)	HPGD inh inconclusive, ALDH1A1 block 22µM
COc1ccc(-c2cc(C(=O)N/N=C\c3cc(OC)c(OC)c(OC)c3)[nH]n2)cc1	HPGD inh inconclusive, ALDH1A1 block inconclusive (no result: IMPase cell inh, IMPase Li inh, PNC inhibitor)
O=C(N/N=C/c1cccc([N+](=O)[O-])c1)c1cnccn1	PNC inhibitor inconclusive (no result: IMPase cell inh)
O=C(CCS(=O)(=O)c1cccc2nsnc12)NC1CCCCC1	HPGD inh 28µM, ALDH1A1 block inconclusive
Cc1ccc(NC(=O)c2ccc(Br)o2)cc1S(=O)(=O)N(C)C	ALDH1A1 block 14.1µM (no result: IMPase cell inh, HPGD inh, ALOX12 inhib, PNC inhibitor)
CCOc1ccc(NC2c3ccccc3C(=O)N2Cc2ccco2)cc1 (configuration not stated)	ALDH1A1 block 5.62µM
NC(=O)Nc1cccc2ccccc12	PNC inhibitor -104.8 (no result: IMPase cell inh)
CC(=O)Nc1ccc(NS(=O)(=O)c2ccc(Cl)s2)cc1	none (no result: IMPase cell inh, HPGD inh, ALOX12 inhib, PNC inhibitor)
Cc1ccc(CNC(=O)C2(CC(C)C)C=CCN2C(=O)c2ccccc2)o1 (configuration not stated)	none (no result: IMPase cell inh, PNC inhibitor)
COC(=O)c1cc2ccc(OC)c(OC)c2c(=O)s1	none
N#Cc1c(NC(=O)C2CCCO2)sc2c1CCCCCC2 (configuration not stated)	HPGD inh inconclusive, ALDH1A1 block 14µM (no result: IMPase cell inh)
CCCCc1nc(NCCN2CCOCC2)c(C#N)c2c1COC(C)(C)C2	ALDH1A1 block 11.2µM
COC(=O)N[C@@H](c1cccc(F)c1)[C@@H](C)[N+](=O)[O-]	none (no result: IMPase cell inh, PNC inhibitor)
Cc1ccc(CSc2ccc(-c3ccc4c(c3)OCO4)nn2)cc1	HPGD inh inconclusive, ALDH1A1 block 11.2µM

Bioassay records as filed in PubChem BioAssay.
